Each structure is given as a SMILES string. Hit rate of the full screen: of about 1,200 compounds, about 20 (2%) were called active. Not shown: some 23% with an inconclusive outcome. Many of the other results were omitted from the sample, so actives are more common in it than they were. A number with no mark means an inactive call. The call rests on the fitted dose curve; in most records, active means well fitted inhibition curve with a large enough effect; inconclusive means small, poorly fitted or top-dose-only effect; inactive means no such curve, though single readings can be large or run the other way.
Potency means the concentration at half of the fitted maximal effect.

Chain of Transcriptional regulator ERG (Homo sapiens) (P11308 whole entry, looked up, the tested form may be a part): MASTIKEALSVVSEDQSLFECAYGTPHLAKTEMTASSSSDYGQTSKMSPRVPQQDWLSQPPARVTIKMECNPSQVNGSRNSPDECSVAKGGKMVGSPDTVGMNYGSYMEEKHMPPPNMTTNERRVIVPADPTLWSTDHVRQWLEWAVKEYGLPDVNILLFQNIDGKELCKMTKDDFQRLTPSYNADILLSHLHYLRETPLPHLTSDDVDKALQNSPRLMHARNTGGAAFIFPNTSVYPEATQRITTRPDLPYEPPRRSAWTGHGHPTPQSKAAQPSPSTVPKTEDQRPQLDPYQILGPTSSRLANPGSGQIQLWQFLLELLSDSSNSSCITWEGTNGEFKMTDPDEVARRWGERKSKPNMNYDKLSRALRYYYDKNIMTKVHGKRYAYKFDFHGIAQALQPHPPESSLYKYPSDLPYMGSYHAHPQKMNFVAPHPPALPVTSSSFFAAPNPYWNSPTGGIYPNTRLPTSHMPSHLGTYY

This experiment concerns the target Transcriptional regulator ERG (Homo sapiens) (UniProt P11308). The experiment can be described thus: qHTS for Small Molecule Inhibitors of the ERG Ets/DNA interaction: HTRF assay against cherry picks. The conditions noted are these: His-ERG Ets domain with biotin-DNA; series mostly up to 154 µM; activity change, negative = inhibition: at the top concentration. An excerpt: The Ets family of proteins is a family of ~30 conserved transcription factors defined by the presence of an ~85 amino acid domain referred to as the Ets domain, which mediates sequence-specific DNA binding to a core DNA element GGAA/T.The Ets family member ERG has been linked to several neoplasms. […] More extensive studies of the effects of over-expression of ERG in prostate cells have recently been carried out and have shown that over-expression of ERG results in increased invasion. […] We will carry out a high throughout screen to identify inhibitors of the interaction between ERG and DNA using a fluorescence polarization (FP) assay with a His-tagged ERG Ets domain and fluorescently-labeled DNA probes to develop small molecule inhibitors of this interaction as probes to test this hypothesis and lay the groundwork for the development of targeted therapies against ERG. This is the counterscreen against the cherry picks. NIH Molecular Libraries Probe Production Network [MLPCN] NIH Chemical Genomics Center [NCGC] Grant: NS066464 PI Name: John Bushweller, University of Virgina
2 ul of protein solution (200 nM ERG domain in 300mM KCl, 50mM Tris-HCl, 1mM EDTA, 1mM DTT, pH 7.5); 20 nl Control plate and compound library plate; 2 ul of 200 nM biotin-DNA; incubate for 10 min at RT; 1 ul of anti-His antibody conjugated to the long-life fluorescent cryptate donner […] (5ng/ul) and streptavidin conjugated to the acceptor compound […] (0.2 ng/ul) mix; incubate 10 min and measure FRET (Excitation = 320 nm, Emission = 615, 665 nm).
Background: Quantitative high-throughput screening tests each substance at several concentrations.
For `COc1ccc(C(=O)c2cccc(C(=O)c3ccc(OC)c(C)c3)c2)cc1C`, the “activity change, negative = inhibition” value was -25.7%.

Consider `CCCN1C[C@H](CSC)C[C@@H]2c3cccc4[nH]cc(c34)C[C@H]21`, for which the Potency was 14.1 µM (active).

For the compound `CNC(=O)C(=O)NCCN1CCN(C(=O)c2ccc([N+](=O)[O-])cc2)CC1`, the “activity change, negative = inhibition” value is -38.6%.

As to `CCNc1nc(OCC)nc(N2CCC(Cc3ccccc3)CC2)n1`, the “activity change, negative = inhibition” value was 4.46%.

`CC(=O)c1cccc(NC(=O)C(C)OC(=O)CCc2nc3ccccc3c(=O)[nH]2)c1` (centres undefined): the “activity change, negative = inhibition” value is -21.7%.

In the case of `COC(OC)c1nc(SCC(=O)Nc2cccc(Cl)c2)ncc1C(=O)O`, the “activity change, negative = inhibition” value is -14%.

As to `O=C(C1CCN(CCc2ccccc2)CC1)N1CCOCC1`, the “activity change, negative = inhibition” value was -17%.

With `O=C(Cc1csc(-c2ccccc2)n1)NCc1ccc(F)cc1`, the “activity change, negative = inhibition” value was -25.8%.

On to `CCCC(NC(=O)C(C)Sc1nnnn1C1CC1)c1ccccc1` (centres undefined), for which the “activity change, negative = inhibition” value was -15.9%.

As to `CCOC(=O)CC1C(=O)NCCN1C(=O)c1c(F)cccc1F` (centres undefined), the “activity change, negative = inhibition” value was -22.2%.

As to `CSc1nc(-c2ccc(Cl)cc2)nn1C(=O)c1ccccc1`, the “activity change, negative = inhibition” value is -19.6%.

As for `O=C(Nc1ccccc1)Nc1ncc([N+](=O)[O-])s1`, the Potency is 39.8 µM (active).

`COC(=O)C(CCSC)NC(=O)c1cc2c(n(-c3ccccc3)c1=O)CC(C)(C)CC2=O` (centres undefined): the “activity change, negative = inhibition” value was -23.7%.

With `O=C(COC(=O)/C=C/c1ccc([N+](=O)[O-])cc1)NCc1cccs1`, the “activity change, negative = inhibition” value was -28.9%.

In the case of `Cc1ccc(COC(=O)CCN=C2NS(=O)(=O)c3ccccc32)cc1`, the “activity change, negative = inhibition” value is -23.1%.

With `CC(=O)NNc1cc(N2CCOCC2)nc(N2CCOCC2)n1`, the “activity change, negative = inhibition” value is 0.53%.

Turning to `Cc1cccc(-n2c(-c3ccccc3)c[nH]c2=S)c1C`, the “activity change, negative = inhibition” value is -29.7%.

Take `O=C(CCc1c[nH]c2ccccc12)NCc1ccco1`: the “activity change, negative = inhibition” value is -5.25%.

As to `CSc1ccccc1NC(=O)CN(C)C(=O)/C=C/c1ccccc1`, the “activity change, negative = inhibition” value was -23.6%.

`CCOCCn1c(CN2CCCCC2)nc2c1c(=O)n(C)c(=O)n2C`: the “activity change, negative = inhibition” value is -23%.

On to `Cc1cc(C(=O)COC(=O)C23CC4CC(CC(O)(C4)C2)C3)c(C)n1C`, for which the “activity change, negative = inhibition” value is -28.2%.

Regarding `CCn1nc(C)cc1C(=O)N1CCCC(N2CCN(Cc3ccc4c(c3)OCO4)CC2)C1` (centres undefined), the “activity change, negative = inhibition” value is -15.2%.

In the case of `Cc1nonc1C1CCCN1C(=O)c1cc(COc2ccc(F)cc2Cl)on1` (centres undefined), the “activity change, negative = inhibition” value is -30.1%.

For the compound `CCn1c(CSc2ncn[nH]2)nc2cc(C(=O)O)ccc21`, the “activity change, negative = inhibition” value is -12.9%.

Consider `Cc1ccc(C(=O)N2CCCCC2C(=O)O)cc1S(=O)(=O)N1CCCCC1` (centres undefined), for which the “activity change, negative = inhibition” value was -26.3%.

For the compound `Cc1ccc(NC(=O)c2cc3cc(OC(F)(F)F)ccc3[nH]2)cc1`, the “activity change, negative = inhibition” value was -19%.

As to `COC(=O)c1ccccc1NC(=O)c1cc(C2CC2)on1`, the “activity change, negative = inhibition” value is -14.3%.

For the compound `CCC(Oc1ccccc1F)C(=O)NCCCn1ccnc1` (centres undefined), the “activity change, negative = inhibition” value was -4.46%.

With `COC(=O)C1=C(C)NC(C)=C(C(=O)OC)C1c1ccc(-c2cccc(Cl)c2Cl)o1`, the “activity change, negative = inhibition” value is 10.5%.

As to `Cc1ccccc1-n1c(=O)n(CCc2ccccc2)c(=O)c2[nH]cnc21`, the “activity change, negative = inhibition” value was -2.33%.

In the case of `CCC(c1nnnn1Cc1ccc(F)cc1)N1CCN(C)CC1` (centres undefined), the “activity change, negative = inhibition” value was -23.8%.

For the compound `COc1cccc2c1C(=N)c1c(O)c3c(c(O)c1C2=O)CC(O)(C(C)=O)CC3OC1CC(N)C(O)C(C)O1` (centres undefined), the Potency is 3.98 µM (active).

Consider `O=C(Nc1cc(-c2nc3cc(Cl)ccc3o2)ccc1Cl)c1cccs1`, for which the “activity change, negative = inhibition” value is 111%.

`CCc1cc(C(=O)OC)c(NC(=O)CN2CCN(C(=O)C3CCCO3)CC2)s1` (centres undefined): the “activity change, negative = inhibition” value was 7.69%.

With `CCCN(CC(=O)Nc1ccc(F)c(F)c1F)C(=O)C1CC(=O)N(Cc2ccccc2)C1` (centres undefined), the “activity change, negative = inhibition” value was -22.6%.

Turning to `Cc1ccc(S(=O)(=O)N2CCC[C@H]2C(=O)NC2CCCCC2)cc1`, the “activity change, negative = inhibition” value is -19.9%.

Take `Nc1ccccc1S(N)(=O)=O`: the “activity change, negative = inhibition” value was -1.75%.

For the compound `Nc1cccc2nc3ccccc3cc12`, the Potency was 50.1 µM (active).

On to `COc1ccc(C(=O)N[C@H](C(=O)N2CCN(c3ccccc3F)CC2)C(C)C)cc1`, for which the “activity change, negative = inhibition” value is -6.15%.

In the case of `COC(=O)C(C)Sc1ccc2nnc(CCNS(=O)(=O)c3ccc(C)cc3)n2n1` (centres undefined), the “activity change, negative = inhibition” value was -21.9%.

Consider `Cc1cc(=O)oc2cc(OCC(=O)OCC(=O)Nc3ccc(C(C)C)cc3)ccc12`, for which the “activity change, negative = inhibition” value was -4.51%.

Turning to `CC(=O)Nc1ccc(S(=O)(=O)Nc2nc3ccccc3nc2Nc2ccc(O)c(C(=O)O)c2)cc1`, the “activity change, negative = inhibition” value was -17.6%.

Turning to `Cc1cc(F)ccc1NC(=O)c1ccc(NS(=O)(=O)c2cc(C(C)(C)C)ccc2C)cc1`, the “activity change, negative = inhibition” value is -11.9%.

Take `CCc1nn2c(=O)cc(CSCC(=O)Nc3ccccc3F)nc2s1`: the “activity change, negative = inhibition” value was -2.81%.

`Cc1cc(OCc2cc3c(cc2Cl)OCO3)c2c(C)cc(=O)oc2c1`: the “activity change, negative = inhibition” value is -3.98%.

Take `COc1ccc(NC2CCCN(C(=O)C3(C)CCCCC3)C2)cc1OC` (centres undefined): the “activity change, negative = inhibition” value was -11.5%.

Take `O=C(NCc1ccc(F)cc1F)c1cc(COc2c(F)cccc2F)on1`: the “activity change, negative = inhibition” value is 8.28%.

Turning to `Cc1ccc2nc3c(c(N)c2c1)CCN3C`, the “activity change, negative = inhibition” value is -20.7%.

As to `CN(C)c1nc2n(c(=S)n1)CCS2`, the “activity change, negative = inhibition” value was -23.1%.

Turning to `CCCC(=O)Nn1cnc2c(c1=O)C1(CCCCC1)Cc1ccccc1-2`, the “activity change, negative = inhibition” value is -1.01%.

For the compound `Cc1sc2nc(CSC(C)C(=O)Nc3ccc(C(N)=O)cc3)[nH]c(=O)c2c1C` (centres undefined), the “activity change, negative = inhibition” value is -40.4%.

With `O=C(C[C@H]1C/C=C\CC[C@@H](Cc2ccc(F)cc2)C(=O)OC[C@H]2CCCN2C1=O)N[C@H](CO)Cc1ccccc1`, the “activity change, negative = inhibition” value was -13.8%.

`C=CCn1c2ccccc2c2nnc(SCC(=O)NC(C(=O)OC)C(C)C)nc21` (centres undefined): the “activity change, negative = inhibition” value was -32.4%.

In the case of `NC(=O)c1ccccc1NCC(=O)c1ccc(F)cc1`, the “activity change, negative = inhibition” value was -21.6%.

With `Cc1cc(C)cc(N(C(=O)c2csnn2)C(C(=O)NC(C)(C)C)c2ccncc2)c1` (centres undefined), the “activity change, negative = inhibition” value is -28.2%.

With `CCOc1ccccc1N1CCN(C(=O)c2cc(S(=O)(=O)N(C)C)ccc2N2CCCC2)CC1`, the “activity change, negative = inhibition” value is -17.2%.

In the case of `CC(=O)Nc1sc2c(c1-c1nc3ccccc3s1)CCN(C(C)C)C2`, the Potency was 3.55 µM (active).

Regarding `O=c1oc2ccccc2cc1-c1cn2cc(Cc3ccc(F)cc3)sc2n1`, the “activity change, negative = inhibition” value is -3.08%.

In the case of `COCCNC(=O)Cn1c(=O)n(CCCC(=O)NCc2ccc3c(c2)OCO3)c(=O)c2sccc21`, the “activity change, negative = inhibition” value is -28.9%.

Consider `Cc1c(NC(=O)c2cc(-n3cnnc3)ccc2Cl)cccc1-c1nc2ccccc2s1`, for which the “activity change, negative = inhibition” value was -29.4%.

Turning to `COC(=O)c1ccccc1SC(CC(=O)c1ccccc1)c1ccc(F)cc1` (centres undefined), the “activity change, negative = inhibition” value is -9.34%.

As to `Cc1cc2cc(CNC(=O)C(C)Oc3ccccc3)ccc2n1C` (centres undefined), the “activity change, negative = inhibition” value is -9.92%.

For the compound `Nc1ccc2[nH]ncc2c1`, the “activity change, negative = inhibition” value was -70.6%.

`CCN(C(=O)COC(=O)c1ccc(=O)n(Cc2ccccc2)n1)C1CCS(=O)(=O)C1` (centres undefined): the “activity change, negative = inhibition” value was -38%.

Regarding `Cc1cc(C)nc(N2CCCC(C(=O)Nc3ccc(F)cc3)C2)n1` (centres undefined), the “activity change, negative = inhibition” value is 0.212%.

`COc1ccc([N+](=O)[O-])c(OC)c1C(=O)NC(=O)Nc1c(F)c(F)c(F)c(F)c1F`: the “activity change, negative = inhibition” value is -14.5%.

Consider `CC(Oc1ccc(C(=O)c2ccc(F)cc2)cc1)C(=O)N1CCOCC1` (centres undefined), for which the “activity change, negative = inhibition” value was -25.3%.

`COc1ccc(S(=O)(=O)N2CCCC(C(F)(F)F)C2)cc1` (centres undefined): the “activity change, negative = inhibition” value is -24%.

Turning to `CN(C)C=NC(=O)c1cc(C(=O)c2ccc(Cl)cc2)c[nH]1`, the “activity change, negative = inhibition” value was -14.1%.

(Values after PubChem BioAssay AID651804 (National Center for Advancing Translational Sciences (NCATS), 2012).)
